For 34 compounds, growth results are on record in PubChem BioAssay (NCI).

This is part of a sample that, as a whole, favours compounds with a hit. Of some 83,000 tested, about 20% had one in any assay.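 Negative percent growth values reflect cell death: -40 means 40% of the cells present at the start died, and -100 means all died.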 A number with no mark means an inactive call. Activity calls are given as the source filed them. The calls were made as follows: active = growth percent below 10; inactive = the rest.

One test concerns NCI-H460 lung. Nature of the test: NCI-60 one-dose screen, 48 h (100 = growth as untreated, 0 = no growth, -100 = all killed). As to conditions: 10 µM unless noted.
On to `CCCCCCCCc1ccc(C(=O)Nc2cccc(O)c2)cc1`, for which the growth is 90.5%.
As to `COc1ccc(/C=C/C(=O)c2ccc(OC)c(S(N)(=O)=O)c2)c(C(F)(F)F)c1`, the growth was 4.78% (active).
For `C#CCN(C)CCCOc1ccc(N(CC)C(=O)c2cc(C(C)C)c(O)cc2O)cc1Cl`, the growth was -52.4% (active).
Take `CC1=C(C(=O)OCc2ccccc2)C(c2ccc(N(C)C)cc2)n2c(nc3ccccc32)N1` (centres undefined): the growth is 99.8%.
Consider `Cc1ccc(C2CC(c3ccc(NC(=O)Nc4ccccc4)cc3)=NN2c2ccc(S(N)(=O)=O)cc2)cc1` (centres undefined), for which the growth was -86.1% (active).

For a further test, the system named is HOP-92 NSCLC. Described as above. To be noted: 10 µM unless noted.
`Cc1ccc(C(=O)Nc2cc(-n3cnc(F)c3)cc(C(F)(F)F)c2)cc1C#Cc1cnc2cccnn12`: the growth is 57.5%.
Same read-out and setting: as for `O=C(N/N=C/c1ccc(-c2cccc([N+](=O)[O-])c2)s1)c1[nH]c2ccc(Br)cc2c1-c1ccccc1`, the figure is 94.4%; as for `Nc1cc2ccccc2c(=O)n1NC(=O)c1ccccc1`, 111%.
Same read-out and setting: as for `C[C@@H]1[C@H]2C[C@@H](C[C@H]1NCc1nc3ccccc3n1C1CCCCCC1)C2(C)C`, the figure is 28.9%; as for `COc1cc2cc(C(=O)N3C[C@@H](CCl)c4c3cc(OC(=O)N(CCC(=O)N3CCN(C)CC3)[C@H]3CCSSC3)c3ccccc43)[nH]c2c(OC)c1OC`, -7.53% (active); as for `Cc1cn(-c2cc(NC(=O)c3ccc(C)c(-n4cc(-c5cnc6cccnn56)nn4)c3)cc(C(F)(F)F)c2)cn1`, 53.9%.
The same measure, in the same setting: with `Cn1cc(-c2cc(N)n3nc(-c4c[nH]c5ccc(F)cc45)cc3n2)c2cccnc21` the figure was -73.7% (active); with `FC(F)(F)c1cc2c(Cl)ncnc2n1CCN1CCOCC1`, 107%.
For the compound `CCOC(=O)/C(F)=C/C1CC1C1CCN(C(=O)OC(C)(C)C)CC1` (centres undefined), the growth is 119%.
Still for that read-out and setting: as for `O=C(Nc1ccc(-c2ccc3c(c2)NC(=O)/C3=C\c2ccc[nH]2)cc1)Nc1cccc(Cl)c1`, the figure is 41.5%; as for `O=Cc1cncc(-c2ccc3ncnc(N4CCc5cc(F)c(Cl)cc54)c3c2)c1`, -4.62% (active).
On to `Fc1ccc(F)c(CNc2nc(SCCN3CCOCC3)nc3c2cnn3CC(Cl)c2ccc(Br)cc2)c1` (centres undefined), for which the growth was 20.1%.
Consider `Cc1nc(N)ncc1-c1ccc2ncnc(N3CCc4cc(F)c(Cl)cc43)c2c1`, for which the growth is 13.6%.
On the same count and under the same terms, with `O=C(Cn1c(/C=C/c2ccc([N+](=O)[O-])cc2)nc2ccccc2c1=O)Nc1ccccc1` the figure was 52.1%; with `Nc1nc2cc(-c3ccc4ncnc(NCc5ccccc5)c4c3)ccc2o1`, -39.5% (active).
Same read-out and setting: as for `COc1ccc(-c2nc3ccc(-c4nnc(SCc5ccccc5)o4)cc3[nH]2)cc1`, the figure is 20.9%.
On the same count and under the same terms, as for `O=C(OCCOCCO)N(c1cccc(Br)c1)c1nc(SCCN2CCOCC2)nc2c1cnn2CC(Cl)c1ccc(Br)cc1` (centres undefined), the figure is 30.9%.
Consider `Oc1ccc(Cl)c(Nc2nc(SCCN3CCOCC3)nc3c2cnn3CC(Cl)c2ccc(Br)cc2)c1` (centres undefined), for which the growth was -6.99% (active).
Consider `O=C1/C(=C/C=C/c2ccco2)SC(=S)N1CC(=S)C1C=CS(=O)(=O)C1` (centres undefined), for which the growth is 121%.
The same measure, in the same setting: with `COC(=O)c1cc(C(=O)CBr)n2c1ccc1c3ccccc3ccc12` the figure was 53.2%.
On to `Cc1ccc(-c2cc(C(=O)N=Nc3c(O)[nH]c4ccc(F)cc34)c3ccccc3n2)cc1`, for which the growth is 104%.
Consider `Nc1cc(-c2c[nH]c3ccc(F)cc23)nc2cc(-c3c[nH]c4ccccc34)nn12`, for which the growth is -9.18% (active).
The same measure, in the same setting: with `COc1cc(NC(=O)CSc2nnc(-c3ccc(-c4nc5ccc(Cl)cc5[nH]4)cc3)o2)cc(OC)c1OC` the figure was 91.5%; with `COc1ccc(C(=O)NNC(=O)CSc2nc3sc4c(c3c(=O)n2-c2ccc(Cl)cc2)CCCC4)cc1`, 60.8%; with `CN(CCSSCCN1CCOCC1)C(=O)Oc1cc2c(c3ccccc13)[C@H](CCl)CN2C(=O)c1cc2cc(OCCCN3CCC3)ccc2[nH]1`, -14.1% (active).
The same measure, in the same setting: with `O=C(Cc1c(-c2ccccc2[N+](=O)[O-])n(-c2ncnc3c2c(-c2ccccc2)c(-c2ccccc2)n3Cc2ccccc2)[nH]c1=O)c1ccc(Cl)c(Cl)c1` the figure was -3.98% (active); with `O=C(c1ccc(Cl)cc1)C1[C@H](c2ccccc2Cl)[C@@H](c2ccccc2)NC12C(=O)Nc1ccc(Br)cc12` (some centres undefined), -84.3% (active); with `Cc1cccc(-c2ccccc2Oc2ccc3nnc(Cl)n3n2)c1`, 130%.
In the case of `CCC1(OC(=O)c2ccccc2SSCCOC(=O)CCCCC2SCC3NC(=O)NC32)C(=O)OCc2c1cc1n(c2=O)Cc2cc3ccccc3nc2-1` (centres undefined), the growth is 32.7%.
